# Experimental data taken from PubChem BioAssay AID1851 (National Center for Advancing Translational Sciences (NCATS), 2009).
# Several values for one entry are separate records, joined by “and”; a condition that tells them apart may be missing. Identical values can stand only once. The campaign covered roughly 16,000 compounds. About 5,700 (36%) were called active. Not shown: some 24% with an inconclusive outcome. Calls come from the whole dose curve; as a rule, active = well fitted curve in the direction sought with a large enough effect; inconclusive = small, poorly fitted or top-dose-only effect, or effect the other way; inactive = no such curve, though single readings can be large or run the other way. Some of the results follow.
# Target: Cytochrome P450 1A2 (Homo sapiens) (UniProt P05177)
# Sequence (P05177 whole entry, looked up): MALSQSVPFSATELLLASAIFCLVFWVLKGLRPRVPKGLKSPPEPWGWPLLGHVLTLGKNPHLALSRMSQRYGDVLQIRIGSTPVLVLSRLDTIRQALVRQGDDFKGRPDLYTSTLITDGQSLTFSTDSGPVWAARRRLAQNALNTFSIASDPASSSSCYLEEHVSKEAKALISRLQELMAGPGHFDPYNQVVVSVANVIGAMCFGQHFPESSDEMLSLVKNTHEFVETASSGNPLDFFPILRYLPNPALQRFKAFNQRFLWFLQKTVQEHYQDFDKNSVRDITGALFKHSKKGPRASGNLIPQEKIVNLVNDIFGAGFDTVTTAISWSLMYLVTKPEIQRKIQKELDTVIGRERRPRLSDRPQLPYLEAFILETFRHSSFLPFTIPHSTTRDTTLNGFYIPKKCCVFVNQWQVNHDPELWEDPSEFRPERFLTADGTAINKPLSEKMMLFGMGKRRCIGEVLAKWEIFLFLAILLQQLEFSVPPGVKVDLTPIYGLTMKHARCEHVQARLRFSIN
# Assay: Cytochrome panel assay with activity outcomes
# Conditions: recombinant CYP, pro-luciferin dealkylation, luminescence, p450-cyp1a2; series mostly up to 57.1 µM; activity, negative = inhibition: at the top concentration
# % is set by controls: 0 for no effect and ±100 for the full control effect.
Structure (SMILES),"activity, negative = inhibition",AC50
Cc1[nH]nc(-c2ccc(O)cc2O)c1-c1ccc(Cl)cc1,–,2.24 µM (active)
CCN(CC)CC#CCC(C)(c1ccccc1)c1ccccc1,-22.5% (inactive),–
O=C(OC1CCN(c2ncc(C(F)(F)F)cc2Cl)CC1)c1cccc(C(F)(F)F)c1,-26.7% (inactive),–
Nc1ccc(S(=O)(=O)Nc2nccs2)cc1,-1.59% [at 25.6 µM] (inactive),–
O=c1c(-c2cccs2)nc2cncnc2n1C1CC1,–,2.51 µM (active)
O=C(Nc1nnc(CCS(=O)(=O)c2ccc(Br)cc2)s1)c1ccc([N+](=O)[O-])cc1,–,inactive
O=C(CNS(=O)(=O)c1ccc(Br)s1)N1CCC(N2CCCCC2)CC1,-3.52% (inactive),–
O=C(Cn1nc(C(F)F)cc1C(F)F)N/N=C/c1ccc2c(c1)OCO2,–,0.891 µM (active)
COc1ccccc1CNCCCCCCNCCCCCCCCNCCCCCCNCc1ccccc1OC,0.168% (inactive),–
Cn1cccc1C(=O)N1CCC2(CCN(Cc3ccccc3)CC2)CC1,10.3% (inactive),–
COc1cccc(CSc2nnc(C(F)(F)F)n2Cc2ccc(F)cc2)c1,–,11.2 µM (active)
O=C(c1cc(C(F)(F)F)cc(C(F)(F)F)c1)N1CCC[C@@]2(CCN(c3ccccc3)C2)C1,-17.8% (inactive),–
COC(=O)C/C=C\[C@@H](C)[C@@H](/C=N\OC[C@@H]1O[C@H](c2ccccc2)C=C[C@@H]1Oc1ccc(OC)cc1)OC,10.1% [at 11.4 µM] (inactive),–
CCNc1ncc2nc(-c3cc(F)cc(F)c3)c(=O)n(Cc3cccs3)c2n1,–,5.01 µM (active)
COCCn1c(=O)c(-c2ccc(Cl)cc2)nc2cncnc21,–,0.2 µM (active)
CN(C)CCCN1c2ccccc2Sc2ccc3ccccc3c21,-2.18% [at 2.29 µM] (inactive),–
COc1ccccc1CCn1c(=O)c(-c2ccccc2)nc2cncnc21,–,1 µM (active)
COc1ccc(C(=O)NCC(c2ccc(F)cc2)N2CCOCC2)cc1S(=O)(=O)N1CCCC1 (stereo unspecified),–,10 µM (active)
O=C(O)Cc1ccc(NC(=O)C2CCCCC2C(=O)O)cc1 (stereo unspecified),-4.46% (inactive),–
Clc1ccc(/C=N/Nc2nnc(-c3ncc[nH]3)c3ccccc23)cc1,–,0.2 µM (active)
CC(C)CN1CCC2(CC1)CCN(C(=O)c1cc(C(F)(F)F)cc(C(F)(F)F)c1)CC2,-4.57% (inactive),–

Structure (SMILES),"activity, negative = inhibition",AC50
CCCCSc1nnc(-c2cc3c(C(F)(F)F)nn(C)c3s2)n1C,–,14.1 µM (active)
FC(F)(F)c1ccccc1-c1nccc(NCc2ccccc2)n1,–,12.6 µM (active)
c1ccc2c(NCCN3CCOCC3)nc(-c3ccoc3)nc2c1,–,5.01 µM (active)
CO[C@H]1COC(=O)C/C=C\[C@@H](C)[C@H](OC)COC(=O)[C@H]2CCCN2C(=O)C/C=C\[C@@H]1C,3.92% [at 11.4 µM] (inactive),–
Cc1[nH]n(C(C)(C)C)c(=O)c1Sc1ccccc1,14.3% (inactive),–
c1ccc([C@@H]2CN3CCSC3=N2)cc1,-10.1% (inactive),–
O=C(Nc1ccc(Nc2ccc3c(c2)C(=O)c2ccccc2C3=O)c2c1C(=O)c1ccccc1C2=O)c1ccccc1,–,1.58 µM (active)
CCOc1ccc(C(=O)Nc2ccc(NC(=O)c3ccco3)c(Cl)c2)cc1Br,-16.5% (inactive),–
c1cc2c(cc1C(N1CCNCC1)N1CCNCC1)OCO2,-3.03% [at 2.29 µM] (inactive),–
CCCCCCCCCCCCCCC[C@H](O)[C@H](N)CO,-4.79% (inactive),–
Clc1ccccc1-c1ccc2ncnc(N3CCNCC3)c2c1,–,2 µM (active)
Cn1c(=O)c2c(-c3cccc(F)c3)c3c(nc2n(C)c1=O)-c1ccccc1C3O (stereo unspecified),-14.7% (inactive),–
O=C1C[C@@H](O)[C@@H](O)[C@H]2[C@@H]3C(=O)N(Cc4ccc5c(c4)OCO5)C(=O)[C@@H]3CC[C@H]12,-14.6% [at 11.4 µM] (inactive) and 4.43% [at 11.4 µM] (inactive),–
Cc1sc(NC(=O)/C=C/c2ccc(C(C)C)cc2)c(C#N)c1C,-4.52% (inactive),–
Cc1ccc(OCC(=O)NNC(=O)c2cc3ccccc3o2)cc1,-13.1% (inactive),–
Cc1ccc(/C=N/n2c(-c3cccs3)n[nH]c2=S)cc1,–,0.282 µM (active)
O=C(Nc1cccc(F)c1)N1CC2(CCN(C(=O)c3csnn3)CC2)C1,-1.09% (inactive),–
N#CCCn1c(=O)cnc2cnc(N3CCOCC3)nc21,–,10 µM (active)
CC(C)[C@]1(Cl)CC[C@@H]2[C@]3(C)CCC[C@@](C)(C(=O)O)[C@H]3C[C@H](Cl)[C@@]2(Cl)[C@H]1Cl,-13% [at 11.4 µM] (inactive),–
COCCn1c(=O)cnc2cnc(Oc3ccccc3)nc21,–,15.8 µM (active)

Structure (SMILES),"activity, negative = inhibition",AC50
COc1cccc(-c2nccc(N(C)Cc3ccco3)n2)c1,–,0.631 µM (active)
Cc1cccc(OCC(=O)N2CCC(N3CCCCCC3)CC2)c1,-6.34% (inactive),–
O=S(=O)(/N=C(/Nc1ccccn1)c1ccccc1)c1ccc(Cl)cc1,–,14.1 µM (active)
CSC(=NC#N)N1CCN(c2ccc(Cl)cc2)CC1,–,4.47 µM (active)
Cc1cccc(CNc2ccnc(-c3cccnc3)n2)c1,–,0.126 µM (active)
Cc1ccc(S(=O)(=O)NC(=O)OC23COCN2COC3)cc1,7.51% [at 11.4 µM] (inactive),–
OC(COCC1COc2ccccc2O1)CN1CCN(c2ccccc2F)CC1 (stereo unspecified),-22.8% (inactive),–
O=C(O)[C@H](Cc1c[nH]c2ccccc12)N1C(=O)c2ccccc2C1=O,-8.32% [at 2.29 µM] (inactive),–
CC(C)NC(=O)N1CCC2(CC1)CCN(C(=O)c1ccco1)CC2,-8.3% (inactive),–
COc1ccc2nc(/N=C\N(C)C)sc2c1,–,0.631 µM (active)
CCCCOc1ccc(C(=O)CCN2CCCCC2)cc1,–,3.16 µM (active)
COc1ccc(CNC(=O)C2CSC(=O)C2)cc1 (stereo unspecified),-0.484% (inactive),–
CCNc1ncc2nc(-c3ccc(OC)cc3)c(=O)n(-c3ccc(OC)cc3)c2n1,-17.8% (inactive),–
CCOC(=O)CSC1=C(C#N)C(C)C2=C(CCCC2=O)N1 (stereo unspecified),–,2.51 µM (active)
CS(=O)(=O)N1N=C(c2ccc(Br)cc2)CC1c1ccc2c(c1)OCO2 (stereo unspecified),–,3.55 µM (active)
CC1CC(C)CN(C(=O)CSc2nnc(CSc3ncccn3)n2C)C1 (stereo unspecified),-0.204% (inactive),–
NC[C@H](O)C1CCCCCCC1,-18.7% (inactive),–
OCCCSCCO,-19.1% [at 2.29 µM] (inactive),–
O=C(NCc1ccccc1)c1ccc(S(=O)(=O)N2CCCc3ccccc32)cc1,-9.75% (inactive),–
